Assay results from PubChem BioAssay (EPA / NIEHS).
The source made the active and inactive calls. How the source made its calls: active means hit-call score of the fitted dose curve at least 0.9, where 1 is the maximum; inactive means score below 0.9.

Columns and labels:
Settings in all cases: mRNA level, 48 h; actives raise or lower the signal
[1] = read-out: Glutathione S-transferase M3 (GSTM3), GSTM3 (gene 2947); experiment: LTEA_HepaRG_GSTM3: Life Technologies and Expression Analysis (LTEA) Assay for Glutathione S-transferase M3 (GSTM3) using HepaRG (AID 2283501)
How it was run: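 Differentiated human HepaRG cells were exposed in duplicate for 48 h in serum-free induction medium, 8 points from 100 uM top in half-log steps, 0.5% DMSO. GSTM3 mRNA was measured by TaqMan qRT-PCR, normalized to ACTB, GAPDH and POLR2A; bidirectional fit versus DMSO.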

[2] = read-out: Heat shock 70 kDa protein 1 (HSPA1A), gene 3303; experiment: LTEA_HepaRG_HSPA1A: Life Technologies and Expression Analysis (LTEA) Assay for Heat shock 70 kDa protein 1 (HSPA1A) using HepaRG (AID 2283502)
How it was run: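 Cells were plated and cultured for 48 h, then switched to serum-free induction medium. Chemicals were added at eight half-log concentrations up to 100 uM for 48 h. RNA was then isolated and HSPA1A measured by qRT-PCR with bidirectional curve fitting against DMSO.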

[3] = read-out: Hypoxia-inducible factor 1-alpha (Homo sapiens) (UniProt Q16665); experiment: LTEA_HepaRG_HIF1A: Life Technologies and Expression Analysis (LTEA) Assay for Hypoxia-inducible factor 1 (HIF1A) Trancription factor using HepaRG (AID 2283503)
How it was run: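 HIF1A transcript level read by qRT-PCR (ACTB, GAPDH, POLR2A normalization) after 48 h chemical exposure of HepaRG cultures. Eight half-log concentrations, top 100 uM, 0.5% DMSO vehicle, duplicates; bidirectional curve fit against DMSO baseline.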

[4] = read-out: 3-Hydroxy-3-Methylglutaryl-CoA Synthase 2 (HMGCS2), HMGCS2 (gene 3158); experiment: LTEA_HepaRG_HMGCS2: Life Technologies and Expression Analysis (LTEA) Assay for 3-Hydroxy-3-Methylglutaryl-CoA Synthase 2 (HMGCS2) using HepaRG (AID 2283504)
How it was run: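 Human HepaRG cells in serum-free induction medium were exposed in duplicate for 48 h to 8-point half-log series from 100 uM top in 0.5% DMSO. HMGCS2 mRNA measured by TaqMan qRT-PCR, normalised to ACTB, GAPDH, POLR2A; bidirectional fit versus DMSO.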

HGF (gene 3082) = experiment: LTEA_HepaRG_HGF: Life Technologies and Expression Analysis (LTEA) Assay for Hepatocyte Growth Facto (HGF) using HepaRG (AID 2283505)
How it was run: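 Differentiated HepaRG cells in serum-free induction medium exposed 48 h in duplicate, 8 half-log concentrations from 100 uM in 0.5% DMSO. HGF mRNA by qRT-PCR, normalised to ACTB, GAPDH, POLR2A; bidirectional fitting.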

[5] = read-out: Insulin Like Growth Factor 1 (IGF1), IGF1 (gene 3479); experiment: LTEA_HepaRG_IGF1: Life Technologies and Expression Analysis (LTEA) Assay for Insulin Like Growth Factor 1 (IGF1) using HepaRG (AID 2283506)
How it was run: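 Cells are thawed, plated and cultured 48 h, then exposed in duplicate to chemical (highest 100 uM, half-log steps, 0.5% DMSO) for another 48 h. Total RNA is analysed by Fluidigm qRT-PCR for IGF1 expression relative to vehicle.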

[6] = read-out: Intercellular Adhesion Molecule 1 (ICAM1), ICAM1 (gene 3383); experiment: LTEA_HepaRG_ICAM1: Life Technologies and Expression Analysis (LTEA) Assay for Intercellular Adhesion Molecule 1 (ICAM1) using HepaRG (AID 2283507)
How it was run: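 Differentiated human HepaRG cells in serum-free induction medium exposed 48 h in duplicate to 8 half-log concentrations (top 100 uM, 0.5% DMSO). ICAM1 mRNA quantified by TaqMan qRT-PCR, normalized to ACTB, GAPDH and POLR2A; bidirectional fitting versus DMSO.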

[7] = read-out: Insulin-like growth factor-binding protein 1 (IGFBP1), IGFBP1 (gene 3484); experiment: LTEA_HepaRG_IGFBP1: Life Technologies and Expression Analysis (LTEA) Assay for Insulin-like growth factor-binding protein 1 (IGFBP1) using HepaRG (AID 2283508)
How it was run: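 HepaRG cells, plated 48 h then switched to serum-free induction medium, exposed in duplicate for 48 h to 8-point half-log series from 100 uM in 0.5% DMSO. mRNA measured by qRT-PCR, normalized to ACTB/GAPDH/POLR2A; bidirectional fit versus DMSO.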

[8] = read-out: Interleukin 6 (IL6), IL6 (gene 3569); experiment: LTEA_HepaRG_IL6: Life Technologies and Expression Analysis (LTEA) Assay for Interleukin 6 (IL6) using HepaRG (AID 2283509)
How it was run: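 Changes in IL6 mRNA, up or down relative to 0.5% DMSO controls, were derived from concentration-response curves in human HepaRG cells treated for 48 h at up to 100 uM, with ACTB, GAPDH and POLR2A as normalizers.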

[9] = read-out: Interleukin 6 Receptor (IL6R), IL6R (gene 3570); experiment: LTEA_HepaRG_IL6R: Life Technologies and Expression Analysis (LTEA) Assay for Interleukin 6 Receptor (IL6R) using HepaRG (AID 2283510);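 on AC50: TaqMan qRT-PCR signal normalized to ACTB GAPDH and POLR2A housekeeping genes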
How it was run: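 Cells were thawed, plated and cultured 48 h, then medium was changed to serum-free induction medium. Chemicals were added in duplicate (100 uM top, half-log steps, 0.5% DMSO) for 48 h. Lysates were analyzed by qRT-PCR for IL6R expression.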

Hypoxia-inducible factor 1-alpha (Homo sapiens), sequence (Q16665 whole entry, looked up): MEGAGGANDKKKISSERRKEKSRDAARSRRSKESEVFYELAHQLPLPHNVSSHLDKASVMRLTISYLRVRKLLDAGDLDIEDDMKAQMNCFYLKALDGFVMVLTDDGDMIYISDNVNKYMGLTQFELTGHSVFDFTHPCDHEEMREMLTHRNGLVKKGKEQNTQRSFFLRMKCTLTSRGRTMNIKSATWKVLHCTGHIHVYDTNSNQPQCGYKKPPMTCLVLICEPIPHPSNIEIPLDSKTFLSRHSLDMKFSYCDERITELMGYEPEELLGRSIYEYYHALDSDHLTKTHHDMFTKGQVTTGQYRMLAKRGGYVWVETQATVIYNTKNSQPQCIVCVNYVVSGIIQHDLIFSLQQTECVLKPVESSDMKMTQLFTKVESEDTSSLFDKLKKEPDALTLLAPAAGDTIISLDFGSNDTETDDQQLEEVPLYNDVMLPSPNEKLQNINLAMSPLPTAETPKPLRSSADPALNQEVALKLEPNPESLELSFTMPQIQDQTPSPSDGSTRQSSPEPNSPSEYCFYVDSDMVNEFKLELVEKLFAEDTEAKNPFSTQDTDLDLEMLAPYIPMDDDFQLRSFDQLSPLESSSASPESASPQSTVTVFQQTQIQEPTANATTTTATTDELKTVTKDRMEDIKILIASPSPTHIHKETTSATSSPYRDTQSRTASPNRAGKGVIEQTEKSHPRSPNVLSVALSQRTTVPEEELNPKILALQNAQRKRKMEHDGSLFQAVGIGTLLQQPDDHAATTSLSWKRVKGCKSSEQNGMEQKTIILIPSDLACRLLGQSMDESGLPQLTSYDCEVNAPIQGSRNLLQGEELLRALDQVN

SMILES	outcome [1]	outcome [2]	outcome [3]	AC50 [4]	outcome (HGF (gene 3082))	AC50 [5]	outcome [6]	outcome [7]	outcome [8]	AC50 [9]	outcome [4]	outcome [5]	outcome [9]	AC50 [1]	AC50 [3]	AC50 [7]	AC50 [8]
CCN(CC)C(=O)C(C)Oc1cccc2ccccc12 (stereo unspecified)	inactive	inactive	inactive	76.9 µM (active)	inactive	66.3 µM (active)	inactive	inactive	inactive	20.3 µM (active)							
CC(C)NC(=O)N1CC(=O)N(c2cc(Cl)cc(Cl)c2)C1=O	inactive	inactive	inactive	13.2 µM (active)	inactive	3.79 µM (active)	inactive	inactive	inactive	2.86 µM (active)							
Nc1cnn(-c2ccccc2)c(=O)c1Cl	inactive	inactive	inactive		inactive			inactive	inactive		inactive	inactive	inactive				
N#Cc1c[nH]cc1-c1cccc2c1OC(F)(F)O2		inactive		79.3 µM (active)	inactive		inactive		inactive	19.6 µM (active)		inactive		50 µM (active)	83.4 µM (active)	69 µM (active)	
O=C(Nc1ccccc1-c1ccc(Cl)cc1)c1cccnc1Cl	inactive	inactive	inactive	52.5 µM (active)	inactive	52.5 µM (active)	inactive	inactive	inactive				inactive				
CCOc1nc(F)cc2nc(S(=O)(=O)Nc3c(Cl)cccc3Cl)nn12	inactive	inactive	inactive		inactive	14.4 µM (active)	inactive				inactive		inactive			50 µM (active)	29.8 µM (active)
Clc1nc(Cl)nc(Nc2ccccc2Cl)n1	inactive	inactive	inactive		inactive		inactive	inactive	inactive		inactive	inactive	inactive				
Cc1nc(N(C)C)nc(OC(=O)N(C)C)c1C	inactive	inactive	inactive		inactive		inactive	inactive	inactive		inactive	inactive	inactive				
CCCCOCN(C(=O)CCl)c1c(CC)cccc1CC	inactive	inactive	inactive		inactive	50 µM (active)	inactive	inactive	inactive		inactive		inactive				
COP(=S)(OC)SCn1nnc2ccccc2c1=O	inactive	inactive	inactive		inactive			inactive	inactive		inactive	inactive	inactive				
CCC(C)n1c(=O)[nH]c(C)c(Br)c1=O (stereo unspecified)	inactive	inactive	inactive	29.2 µM (active)	inactive	8.53 µM (active)	inactive		inactive	6.3 µM (active)						18.1 µM (active)	
CC1(C)CON(Cc2ccccc2Cl)C1=O	inactive	inactive	inactive		inactive	25.6 µM (active)	inactive	inactive	inactive		inactive		inactive				
CCCN(CC)CC1COC2(CCC(C(C)(C)C)CC2)O1 (stereo unspecified)	inactive	inactive	inactive		inactive		inactive	inactive	inactive		inactive	inactive	inactive				
Cc1c(COC(=O)[C@@H]2[C@H](/C=C(\Cl)C(F)(F)F)C2(C)C)cccc1-c1ccccc1	inactive	inactive	inactive		inactive	34.7 µM (active)	inactive	inactive	inactive		inactive		inactive				
N#CN=C1SCCN1Cc1ccc(Cl)nc1	inactive	inactive	inactive		inactive		inactive	inactive	inactive		inactive	inactive	inactive				
CC(C)=CC1C(C(=O)OCc2coc(Cc3ccccc3)c2)C1(C)C (stereo unspecified)	inactive	inactive	inactive		inactive		inactive	inactive	inactive		inactive	inactive	inactive				
COC(=O)N(C(=O)N1CO[C@@]2(C(=O)OC)Cc3cc(Cl)ccc3C2=N1)c1ccc(OC(F)(F)F)cc1	inactive	inactive	inactive	40 µM (active)	inactive	4.25 µM (active)			inactive							40 µM (active)	
